# Measured values taken from the supplement of paper PMC10338343.
# ± gives the standard deviation.
# System: EfPiwi piRISC loaded with piRNA #1 (26 nt)
# Test: pre-steady-state target cleavage rate (min^-1); auxiliary factor: 500 nM Ephydatia muelleri Gtsf1; guide: piRNA #1 5'p-UGAGGUAGUAGGUUGUAUAGUAUCCA; MIWI and MILI are mouse PIWI proteins and EfPiwi is from a freshwater sponge; tags in brackets are library labels; higher = faster piRNA-guided slicing of the target
# Method in brief: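 A transcribed, DNA-blocked target RNA library (0.1 nM) and 1 nM active affinity-purified piRISC bearing one synthetic guide were incubated in HEPES–potassium acetate buffer at 33 °C for 0–8 or 0–960 min, either with or without 500 nM GTSF1 partner protein. Uncleaved targets were sequenced, normalised to depth and to weakly complementary targets, and pooled over three trials, with k3 capped at 0.0001 min^-1. The pre-steady-state cleavage rate was derived with a burst-and-steady-state fit.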
row,Sequence,pre-steady-state target cleavage rate
1,GGAGACCAUACUAUACAGACCUACUACCUCA,0.0137 ± 0.0061
2,GGAGUGGAUACUAAACAACCUACUACCUGA,0.00228 ± 0.0017
3,GGAGAGGAUACUAUACAACUCUACUACCUCA,0.00443 ± 0.0043
4,GGAGACGAUACUAUACAACCUUCUAGCUCA,0.00455 ± 0.0027
5,GGAGAGGAUACUAUACAACCUACUAGGAGA [g6:g25:cont:t1A],0.00363 ± 0.0023
6,GGAGAGGAUACUAUACGAACCUACUACCUCA,0.0069 ± 0.0052
7,GGAGAGGAUACUAUACUACCUACUACCUGA,0.00353 ± 0.002
8,GGAGACCUUACUAUACAACCUAGUUCCUCA,0.00334 ± 0.0033
9,GGAGACCUUACUAUACAACGCUACUACCUCA,0.00566 ± 0.0038
10,GGAGAGGAUACUAUACAACCUUGAACCUCA,0.00408 ± 0.004
11,GGAGUGGAUACUAUACAACCAACUUCCUCA,0.00287 ± 0.0019
12,GGAGUGGAUACUAUACAACCUACAACCUGA,0.00253 ± 0.0013
13,GGAGACCUAACAAAACAACCUACUACCUCA,0.00903 ± 0.0046
14,GGAGACCUUACUAUACAACAUACUACCUCA,0.00974 ± 0.0063
15,GGAGACCUAUGAUAUGUUGCAACUACCACA,< 0.0001
16,GGAGAGGAUACUAUACAACACUACUACCUCA,0.00804 ± 0.0043
17,GGAGAGGAUAGUAUACAACCAACUACCUCA,0.00242 ± 0.0023
18,GGAGUGCAUACUAUACAACCUACAACCUCA,0.00301 ± 0.0024
19,GGAGACCUAACUAUACAACCUUCUACCUGA,0.00465 ± 0.0036
20,GGAGACGAUACUAUACUAACCUACUACCUCA,0.00448 ± 0.0044

row,Sequence,pre-steady-state target cleavage rate
1,GGAGAGGAUACUAUACAACCUAGUACCUGA,0.00379 ± 0.0015
2,GGAGACCUUACUAUACAACCUACUACCUAA,0.00756 ± 0.0045
3,GGAGAGGAUACUAUACAACCUAGAUCCUCA,0.00241 ± 0.0021
4,GGAGAGGAUACUAUACAAGCUACUACCUGA,0.00442 ± 0.0019
5,GGAGUGGAUACUAUACGAACCUACUACCUCA,0.00789 ± 0.0039
6,GGAGAGGAUACUAUACAACCAUACUACCUCA,0.00323 ± 0.0026
7,GGAGUGGAUACAAUACAACCUACUACCACA,0.00323 ± 0.0018
8,GGAGACGAUACUAUACAACCUACUAGGAGA [g6:g24:cont:t1A],0.00317 ± 0.0021
9,GGAGAGGAUACUAUACAACCUAGUAGCUCA,0.00479 ± 0.0019
10,GGAGAGGAUACUAUACAACCUUGUACCUCA,0.00294 ± 0.0029
11,GGAGAGGAUACUAUACAACCUACUACGAGA,0.00374 ± 0.0018
12,GGAGACCUAUCUAUACAACCUACUACGUCA,0.00352 ± 0.0031
13,GGAGAGGAUACUAUACAACCUUCUAGCUCA,0.00404 ± 0.0021
14,GGAGACCUUACUAUACAACCCUACUACCUCA,0.00411 ± 0.0037
15,GGAGAGGAUACUAUACAAGCCUACUACCUCA,0.00835 ± 0.005
16,GGAGACCAUACUAUACAACCUACUAUCUCA,0.00899 ± 0.0033
17,GGAGACCUAUGAUAUGUUCCUACAACGUCA,< 0.0001
18,GGAGAGGAUACUAUACAACCUACUUCCACA,0.00373 ± 0.0022
19,GGAGACCUAACUAUACAACCUAGUACCACA,0.00588 ± 0.0049
20,GGAGACCUAUGAAUAGAACCUACUAGCUCA,< 0.0001
